Measured values: PubChem BioAssay (Tox21)
Inconclusive results are not listed. Where a call stands in place of a potency, no number is given. Values without a mark were called inactive. Activity calls are given as the source filed them. The call rests on the fitted dose curve; in most records, active means well fitted curve in the direction sought with a large enough effect in the repeat runs; inconclusive means weak or mixed curves; inactive means no such curve, though single readings can be large; an effect the other way counts as inactive or inconclusive.

What was measured:
[1] = target: Cytochrome P450 2C19 (Homo sapiens) (UniProt P33261); assay: Cytochrome P450 Family 2 Subfamily C Member 19 (CYP2C19) small molecule antagonists: luciferase reporter qHTS assay (AID 1671197); details: P450-Glo CYP2C19 enzyme, luciferin luminescence, 1 h; series mostly up to 52.9 µM; further: nearly all actives have a fitted effect of over 65% in size; further: potency means the concentration at half of the fitted maximal effect
How it was run: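 Relative luminescence units recorded 20 min after the detection reagent stopped a 1 h, 37C CYP2C19 reaction on proluciferin substrate, which was started by NADPH regeneration following 10 min room-temperature compound preincubation; ketoconazole positive control.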

[2] = target: Cytochrome P450 2C9 (Homo sapiens) (UniProt P11712); assay: Cytochrome P450 Family 2 Subfamily C Member 9 (CYP2C9) small molecule antagonists: luciferase reporter qHTS assay (AID 1671198); details: P450-Glo CYP2C9 enzyme assay, luciferin luminescence; series mostly up to 115 µM; further: nearly all actives have a fitted effect of over 50% in size; further: potency means the concentration at half of the fitted maximal effect
How it was run: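 CYP2C9 activity was measured with a P450-Glo proluciferin substrate. Enzyme–substrate mix was held with compound for 10 min at room temperature, then NADPH regeneration solution was added for 1 h at 37C. Luciferin product was read as luminescence.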

[3] = target: Cytochrome P450 1A2 (Homo sapiens) (UniProt P05177); assay: Cytochrome P450 Family 1 Subfamily A Member 2 (CYP1A2) small molecule antagonists: luciferase reporter qHTS assay (AID 1671199); details: P450-Glo CYP1A2 enzyme, luciferin luminescence, 1 h; series mostly up to 53 µM; further: nearly all actives have a fitted effect of over 50% in size; further: potency means the concentration at half of the fitted maximal effect
How it was run: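 Inhibition of CYP1A2 conversion of proluciferin to luciferin, detected by luminescence. Reaction run 1 h at room temperature with NADPH regeneration after brief compound preincubation.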

[4] = target: Voltage-gated inwardly rectifying potassium channel KCNH2 (Homo sapiens) (UniProt Q12809); assay: Human Ether-a-go-go-Related Gene (hERG) channel small molecule antagonists: fluorescence cell-based qHTS assay (AID 1671200); details: hERG-U2OS cells, FluxOR thallium flux fluorescence; series mostly up to 76.8 µM;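 further: hERG-expressing U2OS cells given a thallium stimulus after FluxOR II dye loading; nearly all actives have a fitted effect of over 50% in size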
How it was run: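 Fluorescence at 540 nm emission (480 nm excitation) was recorded kinetically for 2 min at 1-second intervals once the thallium-containing stimulus reached cells previously loaded with FluxOR II dye.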

[5] = target: Cytochrome P450 3A4 (Homo sapiens) (UniProt P08684); assay: Cytochrome P450 Family 3 Subfamily A Member 4 (CYP3A4) small molecule antagonists: luciferase reporter qHTS assay (AID 1671201); details: P450-Glo CYP3A4 enzyme, luciferin luminescence, 1 h; series mostly up to 115 µM; further: nearly all actives have a fitted effect of over 50% in size
How it was run: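 qHTS, 1536-well. CYP3A4 + proluciferin substrate, cpd 10 min RT → NADPH regen 1 h RT → detection reagent 20 min → luminescence (RLU). Ketoconazole positive control.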

Chain of Cytochrome P450 2C19 (Homo sapiens) (P33261 whole entry, looked up): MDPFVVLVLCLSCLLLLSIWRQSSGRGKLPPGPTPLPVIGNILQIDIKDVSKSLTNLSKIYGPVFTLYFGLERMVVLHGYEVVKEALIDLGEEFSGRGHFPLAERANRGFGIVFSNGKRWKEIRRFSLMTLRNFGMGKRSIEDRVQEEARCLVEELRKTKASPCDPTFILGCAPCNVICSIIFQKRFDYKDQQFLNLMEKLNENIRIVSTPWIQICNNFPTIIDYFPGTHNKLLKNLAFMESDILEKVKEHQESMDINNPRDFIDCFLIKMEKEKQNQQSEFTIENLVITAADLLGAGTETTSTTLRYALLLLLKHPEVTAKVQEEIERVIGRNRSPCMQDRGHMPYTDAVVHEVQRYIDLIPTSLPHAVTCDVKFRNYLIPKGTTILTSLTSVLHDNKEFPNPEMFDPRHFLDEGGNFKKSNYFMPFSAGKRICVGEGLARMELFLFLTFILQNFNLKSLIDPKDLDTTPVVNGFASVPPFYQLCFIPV
Chain of Cytochrome P450 1A2 (Homo sapiens) (P05177 whole entry, looked up): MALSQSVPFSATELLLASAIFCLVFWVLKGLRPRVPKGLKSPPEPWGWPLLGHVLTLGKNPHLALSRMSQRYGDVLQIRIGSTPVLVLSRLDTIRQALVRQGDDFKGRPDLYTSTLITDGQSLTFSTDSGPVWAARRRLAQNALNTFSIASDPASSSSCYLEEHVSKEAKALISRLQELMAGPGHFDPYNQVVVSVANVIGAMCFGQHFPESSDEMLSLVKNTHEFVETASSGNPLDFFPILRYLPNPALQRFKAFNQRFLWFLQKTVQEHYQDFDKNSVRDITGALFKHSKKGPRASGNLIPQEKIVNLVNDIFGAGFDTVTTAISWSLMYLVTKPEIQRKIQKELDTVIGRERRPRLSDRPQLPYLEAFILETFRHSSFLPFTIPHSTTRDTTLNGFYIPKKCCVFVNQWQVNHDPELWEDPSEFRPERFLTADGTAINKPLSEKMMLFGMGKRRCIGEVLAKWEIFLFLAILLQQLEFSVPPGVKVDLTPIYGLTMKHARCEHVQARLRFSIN
Chain of Cytochrome P450 3A4 (Homo sapiens) (P08684 whole entry, looked up): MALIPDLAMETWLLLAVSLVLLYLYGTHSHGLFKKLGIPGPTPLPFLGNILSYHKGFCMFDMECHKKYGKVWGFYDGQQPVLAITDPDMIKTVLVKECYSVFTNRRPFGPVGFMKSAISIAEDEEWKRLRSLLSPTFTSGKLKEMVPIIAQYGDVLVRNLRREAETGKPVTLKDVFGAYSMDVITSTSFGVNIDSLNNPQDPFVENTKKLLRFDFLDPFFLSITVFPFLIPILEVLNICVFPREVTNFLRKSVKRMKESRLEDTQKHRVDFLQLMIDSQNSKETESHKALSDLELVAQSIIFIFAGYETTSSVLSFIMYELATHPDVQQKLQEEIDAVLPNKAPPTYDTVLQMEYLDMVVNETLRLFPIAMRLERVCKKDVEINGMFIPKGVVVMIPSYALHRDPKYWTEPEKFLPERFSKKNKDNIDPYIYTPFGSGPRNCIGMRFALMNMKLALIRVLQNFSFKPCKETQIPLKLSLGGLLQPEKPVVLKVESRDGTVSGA
Chain of Cytochrome P450 2C9 (Homo sapiens) (P11712 whole entry, looked up): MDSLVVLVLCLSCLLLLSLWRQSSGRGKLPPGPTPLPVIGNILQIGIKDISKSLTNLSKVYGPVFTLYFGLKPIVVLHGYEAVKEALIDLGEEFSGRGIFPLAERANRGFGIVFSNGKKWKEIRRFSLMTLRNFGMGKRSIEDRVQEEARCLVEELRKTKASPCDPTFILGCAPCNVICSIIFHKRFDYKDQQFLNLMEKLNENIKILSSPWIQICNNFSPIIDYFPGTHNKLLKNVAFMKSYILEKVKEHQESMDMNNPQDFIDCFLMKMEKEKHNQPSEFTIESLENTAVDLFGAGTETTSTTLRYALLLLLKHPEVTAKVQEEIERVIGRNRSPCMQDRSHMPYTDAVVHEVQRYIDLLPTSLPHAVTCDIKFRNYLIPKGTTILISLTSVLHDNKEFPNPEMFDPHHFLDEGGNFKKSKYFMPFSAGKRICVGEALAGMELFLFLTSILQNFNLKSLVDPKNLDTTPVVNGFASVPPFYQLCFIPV
Chain of Voltage-gated inwardly rectifying potassium channel KCNH2 (Homo sapiens) (Q12809 whole entry, looked up): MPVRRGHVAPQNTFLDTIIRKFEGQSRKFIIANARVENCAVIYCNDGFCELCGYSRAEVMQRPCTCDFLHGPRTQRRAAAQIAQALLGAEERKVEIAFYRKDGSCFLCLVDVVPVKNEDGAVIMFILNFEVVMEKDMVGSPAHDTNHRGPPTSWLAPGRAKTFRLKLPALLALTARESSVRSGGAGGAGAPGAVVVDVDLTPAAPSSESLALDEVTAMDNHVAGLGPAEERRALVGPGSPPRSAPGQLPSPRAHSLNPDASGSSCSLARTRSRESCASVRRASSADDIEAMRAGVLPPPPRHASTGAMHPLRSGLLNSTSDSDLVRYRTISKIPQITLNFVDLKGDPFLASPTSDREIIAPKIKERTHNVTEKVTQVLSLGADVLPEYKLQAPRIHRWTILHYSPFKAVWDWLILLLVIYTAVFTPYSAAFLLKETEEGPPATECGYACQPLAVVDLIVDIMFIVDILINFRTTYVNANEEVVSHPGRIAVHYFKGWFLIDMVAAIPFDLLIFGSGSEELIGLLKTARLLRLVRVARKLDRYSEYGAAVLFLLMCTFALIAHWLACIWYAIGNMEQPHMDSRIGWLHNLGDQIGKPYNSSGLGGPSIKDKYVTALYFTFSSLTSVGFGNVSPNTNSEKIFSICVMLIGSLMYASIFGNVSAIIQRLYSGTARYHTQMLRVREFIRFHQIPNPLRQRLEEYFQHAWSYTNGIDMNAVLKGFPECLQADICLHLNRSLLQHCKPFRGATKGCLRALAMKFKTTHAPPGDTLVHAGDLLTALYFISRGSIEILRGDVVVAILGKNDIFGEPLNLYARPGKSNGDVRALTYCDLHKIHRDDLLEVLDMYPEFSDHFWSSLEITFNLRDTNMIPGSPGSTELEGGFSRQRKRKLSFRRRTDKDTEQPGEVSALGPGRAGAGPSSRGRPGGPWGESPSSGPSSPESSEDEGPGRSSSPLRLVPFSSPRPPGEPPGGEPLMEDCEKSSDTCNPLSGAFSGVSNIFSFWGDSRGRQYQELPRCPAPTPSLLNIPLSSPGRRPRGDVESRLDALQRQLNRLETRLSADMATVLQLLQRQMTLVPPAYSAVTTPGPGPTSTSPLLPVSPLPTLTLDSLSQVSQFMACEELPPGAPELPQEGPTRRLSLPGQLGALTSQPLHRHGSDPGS

Compound | Potency [1] | Potency [2] | Potency [3] | Potency [4] | Potency [5]
CN1C(C)(C)CC(O)CC1(C)C | inactive | inactive | inactive | inactive | inactive
CCC(C(=O)NC(=O)NC(C)=O)c1ccccc1 (stereo not drawn) | inactive | inactive | inactive | inactive | inactive
CC(C)C1CCC(O)CC1 (stereo not drawn) | inactive | inactive | inactive | inactive | inactive
CN(C)C(=O)Oc1cccc([N+](C)(C)C)c1 | inactive | inactive | inactive | inactive | inactive
COc1cc(C(=O)NCc2ccc(OCCN(C)C)cc2)cc(OC)c1OC | inactive | inactive | inactive | inactive | –
O=C1c2ccccc2C(=O)c2cc(O)ccc21 | 22.5 µM (active) | 25.2 µM (active) | 7.11 µM (active) | – | –
CC(C)COC(=O)c1ccc(N)cc1 | 21.9 µM (active) | 13.8 µM (active) | 6.92 µM (active) | inactive | –
O=C(O)CCSCCC(=O)O | inactive | inactive | inactive | inactive | inactive
O=C(c1ccccc1O)c1ccccc1O | 11.1 µM (active) | 62.6 µM (active) | 3.52 µM (active) | inactive | –
O=C(CO)[C@@H](O)[C@H](O)[C@@H](O)CO | inactive | inactive | inactive | inactive | inactive
C1CCC2(CCCCO2)OC1 | inactive | inactive | inactive | inactive | inactive
COCCOC[C@H](CC1(C(=O)NC2CCC(C(=O)O)CC2)CCCC1)C(=O)Oc1ccc2c(c1)CCC2 (stereo partly drawn) | inactive | inactive | inactive | inactive | –
CC(C)c1ccc2ncccc2c1 | inactive | inactive | 63.3 µM (active) | inactive | inactive
CCO[Si](OCC)(OCC)c1ccccc1 | inactive | inactive | inactive | inactive | –
CO[C@@]1(NC(=O)C(C(=O)O)c2ccc(O)cc2)C(=O)N2C(C(=O)O)=C(CSc3nnnn3C)CO[C@@H]21 (stereo partly drawn) | inactive | inactive | inactive | inactive | inactive
